IL1B secr inh: inhibitors of inflammasome signaling (IL-1 beta secretion); THP-1 LPS/ATP IL-1B secretion, AlphaLISA, 16 h; active compounds read low; hit rate 4.7% among 360,000; activity change, % at 57.5 µM; AID 743279; in the data active = activity change below about -50%; inconclusive = mostly about -30% to -49%
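Secreted IL-1B measured by AlphaLISA bead assay after 16 h compound exposure of THP-1 cells; compounds (final up to 57.5 uM) added 1 h before LPS (250 ng/mL) and ATP (1.25 mM) stimulation; lower signal means less secretion.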
TDP1 block: TDP1 (human) enzyme inhibition. Q9NUW8. recombinant TDP1, AlphaScreen DNA substrate cleavage. Potency, µM (highest dose often 130 µM), for the others: top-dose activity change, negative = inhibition, most hits filed as inhibitors. hit rate 0.28% among 350,000. AID 485290; also: potency is read from the fitted curve at half-maximal effect; nearly all actives have a fitted effect of over 40% in size
Target sequence (Q9NUW8 whole entry, looked up): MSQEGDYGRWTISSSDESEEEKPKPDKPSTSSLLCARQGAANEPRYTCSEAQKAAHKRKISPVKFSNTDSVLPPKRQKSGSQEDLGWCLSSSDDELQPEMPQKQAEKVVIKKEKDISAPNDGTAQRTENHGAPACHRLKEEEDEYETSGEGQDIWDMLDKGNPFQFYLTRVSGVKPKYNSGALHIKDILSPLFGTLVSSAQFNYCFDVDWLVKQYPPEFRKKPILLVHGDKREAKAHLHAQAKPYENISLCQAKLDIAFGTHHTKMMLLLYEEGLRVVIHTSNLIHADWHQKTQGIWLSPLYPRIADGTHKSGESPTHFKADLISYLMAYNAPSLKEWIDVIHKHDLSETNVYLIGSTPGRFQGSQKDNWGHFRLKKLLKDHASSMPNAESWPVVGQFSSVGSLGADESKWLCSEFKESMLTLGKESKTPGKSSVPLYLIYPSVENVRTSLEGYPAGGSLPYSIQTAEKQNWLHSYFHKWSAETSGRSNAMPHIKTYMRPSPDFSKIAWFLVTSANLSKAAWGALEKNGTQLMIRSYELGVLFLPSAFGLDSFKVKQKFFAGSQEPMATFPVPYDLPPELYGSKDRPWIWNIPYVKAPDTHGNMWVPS
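Steps: enzyme plus compound, 15 min RT; add biotin/phosphotyrosine-FITC oligonucleotide (15 nM final), react 5 min; add donor/acceptor beads (10 ug/ml final), 10 min; read AlphaScreen. Tdp1 at 1 nM final.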
Giardia killer: kills Giardia lamblia; activity change, % at 7.66 µM, hits read low; Giardia lamblia trophozoite viability; hit rate 0.15% among 340,000; in the data active = activity change below about -80%; inconclusive = between about -30% and that limit;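 also: parasites exposed to compound for two days anaerobically before the ATP read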
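Giardia trophozoites, 100 cells per well, were exposed to compounds for 48 hrs at 37 deg C under anaerobic conditions; viability was then read as ATP content by bioluminescence after 15-30 min at room temperature.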
TDP1 cell CPT: growth inhibition of DT40 Tdp1-/-;hTDP1 cells with camptothecin (screen for TDP1 inhibitors). chicken DT40 Tdp1-/-;hTDP1 cells + 20 nM CPT, ATP luminescence, 48 h. Potency, µM (top dose mostly 46.2 µM), for inactives: at the highest dose activity change, negative = growth inhibition, actives largely listed as inhibitors. hit rate 12% among 420,000. AID 686979; also: potency is read from the fitted curve at half-maximal effect; nearly all actives have a fitted effect of over 55% in size
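Chicken DT40 Tdp1-/- cells complemented with human TDP1, 400 cells/well, exposed to compounds plus 20 nM camptothecin for at least 48 h at 37 C; viability read as ATP content by CellTiter-Glo luminescence.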
DT40 TDP1 no CPT: qHTS for Inhibitors of human tyrosyl-DNA phosphodiesterase 1 (TDP1): qHTS in cells in absence of CPT | DT40 Tdp1-/- hTDP1 cells, no CPT, ATP luminescence, 48 h | Potency, µM (titrated, usually from 46.2 µM), for inactives: at the highest dose activity change, negative = growth inhibition, most hits filed as inhibitors | hit rate 15% among 420,000 | AID 686978, 2013; also: potency is read from the fitted curve at half-maximal effect; nearly all actives have a fitted effect of over 55% in size
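Cells were dispensed at 400 per well, compounds added by pin tool, plates incubated ≥48 hr at 37 °C, then CellTiter-Glo added for 30 min at room temperature before luminescence reading. Line: DT40 Tdp1-/- complemented with hTDP1; camptothecin omitted.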
ELG1 DNA repair: ELG1-dependent DNA repair inhibition; HEK293T ELG1-luciferase reporter, luminescence, 16 h; DNA damage induced by 5-fluorouridine; Potency, µM (titrated, usually from 46.1 µM), for inactives: at the highest dose activity change, negative = inhibition, most hits filed as inhibitors; hit rate 2.3% among 330,000; also: potency is read from the fitted curve at half-maximal effect; nearly all actives have a fitted effect of over 55% in size
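5-Fluorouridine DNA damage + compound/DMSO, 2,000 cells/well, 16 h, 37 °C/5% CO2. ONE-Glo, 30 min RT, luminescence. Readout = decrease in reporter signal.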
The depositor's hits bear a star; ? = inconclusive; . = no result given. Rows were chosen to be rich in hits. Some 19% of all compounds tested hit in one or more screens of this group. Unless noted, calls follow the shape of the dose curve; as a rule, active = well fitted curve in the direction sought with a large enough effect; inconclusive = small, poorly fitted or top-dose-only effect, or another doubt; inactive = no such curve, though single readings can be large; an effect the other way counts as inactive or inconclusive. % is scaled to controls: 0 for no effect and ±100 for the full control effect.

SMILES	IL1B secr inh	TDP1 block	Giardia killer	TDP1 cell CPT	DT40 TDP1 no CPT	ELG1 DNA repair
Cc1cccc(OCC(=O)OCc2cc(=O)n3nc(-c4cccs4)sc3n2)c1	.	2%	.	-10%	2%	.
CCC(C)n1c(SC(C)C#N)nc2ccccc2c1=O (stereo not drawn)	22	2%	4	?	23µM*	1%
Cc1ccc(C)c(/C=C/C(=O)c2ccccc(=O)c2O)c1	-64*	9%	2	10µM*	6.5µM*	?
COc1ccc(-c2nc(-c3ccccc3)c(NC(C)C)o2)cc1	.	7%	.	.	.	.
CCN1CN(CCc2ccccc2)CNC1=S	25	3%	-6	-4%	-1%	4%
CCN(c1ccccc1)S(=O)(=O)c1ccc(C(=O)N(C)Cc2cccs2)cc1	-15	0%	-2	?	23µM*	?
Fc1ccc(CNc2nc(-c3cccnc3)nc3ccccc23)cc1	-69*	9%	-8	?	18µM*	?
CN1CCN(C(CNC(=O)C(=O)Nc2ccccc2C#N)c2ccc3c(c2)OCO3)CC1 (stereo not drawn)	.	-2%	.	5%	1%	.
O=C(Nc1ccc(C(=O)OCc2cc(=O)n3c4c(sc3n2)CCCC4)cc1)c1ccccc1	.	4%	.	0%	-12%	.
Cc1ccc(NC(=O)CCn2c(=O)c3cccn3c3ccccc32)cc1C	61	6%	12	?	18µM*	0%
COc1ccc(C(=O)c2ccc(CC#N)s2)cc1	-8	89µM*	-19	?	?	?
Cc1cc(C=O)c(C)n1-c1ccc(Cl)c(C(=O)O)c1	1	45µM*	29	-1%	3%	4%
CC(C)(O)C#Cc1cccc(-c2nc(C(=O)NCCCN3CCOCC3)cc3c2[C@H](CCO)N(S(=O)C(C)(C)C)C3)c1 (stereo partly drawn)	-9	.	.	-13%	-5%	.
CCOc1ccc(C(=O)OCC(=O)N(Cc2ccccc2)Cc2ccccc2)cc1OC	-4	-8%	14	21µM*	?	?
CCOC(=O)c1c(NC(=O)CN(C)C)sc(C(=O)N(CC)CC)c1C	-5	-2%	-17	-4%	-12%	-10%
CCN1CCCC1CNCC(O)COc1ccc(C(C)(C)C)cc1C (stereo not drawn)	?	?	2	6.5µM*	5.8µM*	-3%
Cc1onc(-c2ccc(Cl)cc2Cl)c1-c1csc(N/N=C/c2ccccc2Cl)n1	-20	6%	7	?	12µM*	-16%
CCc1ccc2nc(N(CCCN(C)C)C(=O)c3ccc(S(=O)(=O)N4CCc5ccccc5C4)cc3)sc2c1	-84*	3%	-1	5.2µM*	5.2µM*	12%
CC(=O)Nc1ccc(CNc2nc(NCC3CC3)nc3ccsc23)cc1	-105*	.	.	18µM*	?	.
O=C(N1CCN(Cc2ccc3c(c2)OCO3)CC1)C(Cl)(Cl)Cl	-22	.	-18	0%	-13%	5%
Cc1cccc(N2CCN(CCCNC(=O)Cn3ncc4c([nH]c5ccccc54)c3=O)CC2C)c1 (stereo not drawn)	.	2%	.	?	18µM*	.
NC1(C#Cc2ccc3oc(=O)c(-n4cc(C5(O)CCCCC5)nn4)cc3c2)CCCCC1	-14	1%	10	-1%	-17%	23%
CC(C)(C)c1ccc(C(=O)NC(=S)N2CCCC2)cc1	-15	6%	4	-20%	?	?
O=C(O)CCC(=O)c1ccc(C2CCCCCC2)cc1	29	.	.	0%	-8%	.
Cc1ccc(NC(=O)COc2cccc(-n3cnnn3)c2)cc1S(=O)(=O)N1CCOCC1	18	2%	-4	?	23µM*	?
SMILES	IL1B secr inh	TDP1 block	Giardia killer	TDP1 cell CPT	DT40 TDP1 no CPT	ELG1 DNA repair
Cc1nc(C)n(C(C)CNC(=O)c2cccc(Br)c2)n1 (stereo not drawn)	4	.	3	-2%	3%	-2%
Cc1ccc(-c2nn3c(C)nnc3s2)cc1NC(=O)c1ccc(Br)o1	14	6%	10	?	-21%	-2%
COc1cccc(C(=O)NNC2OC(CO)C(O)C2O)c1 (stereo not drawn)	0	-2%	-5	5%	-2%	-10%
Cc1cc(C)c2c(N)c(C(=O)NCc3ccco3)sc2n1	-61*	0%	-1	0%	?	12%
COc1ccc(-n2nc(C(=O)NCC(=O)Nc3cc(OC)c(OC)c(OC)c3)c3ccccc3c2=O)cc1Cl	0	-1%	2	?	1.6µM*	?
O=C(CSc1nccn1Cc1ccc2c(c1)OCO2)Nc1ccccc1F	.	7%	.	1%	-21%	.
O=C(COc1ccccc1)Nc1ccccc1N1CCN(c2ccc(F)cc2)CC1	-5	6%	9	?	?	-1%
CC(C)(C)[C@H]1COC(=O)[C@H](Cc2ccc(F)cc2)CC/C=C/C[C@@H](CC(=O)N[C@H](CO)Cc2ccccc2)C(=O)N1	12	0%	-23	?	21µM*	12%
Cc1ccn2c(NC3CCCCC3)c(-c3ccc(C)o3)nc2c1	.	7%	-15	16µM*	11µM*	.
COc1ccccc1-c1c(C)nn2c(N3CCN(Cc4ccccc4)CC3)cc(C)nc12	-20	3%	-16	?	?	?
CCOc1ccc(N(CC(=O)Nc2ccccc2OCC)S(=O)(=O)c2c(C)noc2C)cc1	53	3%	4	5.2µM*	3.3µM*	7%
CN(CC(=O)Nc1ccc(OC(F)(F)F)cc1)S(=O)(=O)c1ccc2c(c1)CCC(=O)N2	.	6%	.	?	12µM*	.
C#CCN(C[C@@H]1[C@@H](OC(=O)NCc2ccco2)[C@@H](OC(=O)NCc2ccco2)Cn2c(=O)ccc(=O)n21)S(=O)(=O)c1ccc(C)cc1	-109*	.	.	4.6µM*	4.6µM*	.
O=C1S/C(=C/c2ccccc2)C(=O)N1CC(O)Cn1c2ccccc2c2ccccc21 (stereo not drawn)	-14	5%	-18	23µM*	23µM*	-8%
